Test results from ChEMBL document CHEMBL3988442, “University of Dundee, Small-Polar-MMV Screening Library” (2021).
About 13,000 (27%) of roughly 48,000 compounds showed an effect of 50% or more. The list shows a part of the results.

Test system: Wolbachia pipientis
Experiment: Anti-Wolbachia Cell-Based Screen
Type: functional
Design: scale not given: in the data most compounds retested in dose-response had high values
Details: 5 µM

How did the “Percent Effect” value turn out when Cn1ccnc1-c1ccccc1C(=O)N1CCc2c(nc(N)[nH]c2=O)C1 was run?
Its value is 1.911%.

With Cc1nn(C)cc1NC(=O)CC1CCN(CCc2ccccc2)CC1 as the compound, how does the “Percent Effect” value read?
Its value is 168.6%.

Which “Percent Effect” value does the source give for COc1ccc(CCC(=O)NCCC2CCCO2)cc1Br (centres undefined) here?
Its value is 4.709%.

For O=C(Cc1ccccn1)N1C[C@@H]2CC[C@H](C1)N(Cc1ccccc1)C2=O, which “Percent Effect” value is on record?
The value was -26.39%.

With CC(=O)N1CCCN(C(=O)NCc2cc[nH]n2)CC1 as the compound, how does the “Percent Effect” value read?
The value was -2.345%.

How did the “Percent Effect” value turn out when Cc1ncsc1CN1CC[C@H]2OCC[C@@]2(C(=O)N2CCOCC2)C1.O=C(O)C(F)(F)F was run?
Its value is 1.512%.

For Cc1ncsc1CN1C[C@@H]2COC[C@]2(C(=O)NCc2cccnc2)C1.O=C(O)C(F)(F)F.O=C(O)C(F)(F)F, which “Percent Effect” value is on record?
The value was 4.251%.

Which “Percent Effect” value does the source give for COc1cc(NC(=O)NCc2ccccn2)cc(OC)c1 here?
The value was 6.3%.

With CCCc1ccc(C(=O)N2CCc3c(nc(N(C)C)[nH]c3=O)C2)cc1 as the compound, how does the “Percent Effect” value read?
The value was 0.7341%.

Cn1cc(S(=O)(=O)NCC2CCN(C(=O)c3ccoc3)CC2)cn1 was tested. Which “Percent Effect” value did it give?
The value was -16.26%.

How did the “Percent Effect” value turn out when CC(=O)Nc1nc(C(=O)N2CCCC2c2noc(C)n2)cs1 (centres undefined) was run?
The value was 1.192%.

How did the “Percent Effect” value turn out when CCCNC(=O)CNc1ccc2c(c1)N(C(=O)OC(C)(C)C)CCC2 was run?
The value was -19.09%.

How did the “Percent Effect” value turn out when Cc1cc(C)nc(N2CCN(C(=O)c3cc(Cl)c[nH]3)CC2)n1 was run?
Its value is -2.597%.

For CSC(C)CC(=O)N1CCC(n2ccnn2)CC1 (centres undefined), which “Percent Effect” value is on record?
Its value is 6.562%.

For Cc1cc(C)n(-c2cncc(N3CCN(C(=O)C(C)C)CC3)n2)n1, which “Percent Effect” value is on record?
The value was -1.845%.

How did the “Percent Effect” value turn out when CN(C)Cc1nnc(C2CCCN(Cc3ccc(Cl)s3)C2)n1C (centres undefined) was run?
The value was -1.038%.

With N#Cc1ncn(CCC(=O)Nc2ccc(F)c(F)c2)n1 as the compound, how does the “Percent Effect” value read?
Its value is 100.3%.

Cc1cc(CNc2ccc(C(=O)N3CCCC(C)C3)cc2C)no1 (centres undefined) was tested. Which “Percent Effect” value did it give?
The value was 0.152%.

How did the “Percent Effect” value turn out when O=C(Nc1ccc2scnc2c1)N1CCN([C@H]2CCCC[C@@H]2O)CC1 was run?
The value was -4.588%.

How did the “Percent Effect” value turn out when CCOc1ccc(C(=O)N2CCCC2c2cnn(C)c2)cn1 (centres undefined) was run?
Its value is 110.2%.

O=C(CCSc1ccccc1)NCC1CCN(Cc2ccsc2)CC1 was tested. Which “Percent Effect” value did it give?
Its value is 78.72%.

Which “Percent Effect” value does the source give for CC(=O)N1CCCC1c1cncc(Oc2ccc(F)cc2)n1 (centres undefined) here?
Its value is 97.95%.

Cc1nc(NCc2nnc(C)n2C)c2c(CC(C)C)csc2n1 was tested. Which “Percent Effect” value did it give?
The value was 119.2%.

With Clc1cc(NCc2ccncc2)nc2[nH]ccc12 as the compound, how does the “Percent Effect” value read?
Its value is 93.22%.

Which “Percent Effect” value does the source give for CC(C)(C)NC(=O)Cn1cc(C(N)=O)c(-c2ccccc2)n1 here?
Its value is 6.588%.

O=C(NCc1ccc(-n2cncn2)nc1)c1ccoc1 was tested. Which “Percent Effect” value did it give?
Its value is 0.1706%.

Cc1ccc2c(c1)N(C(=O)c1nccnc1N)CC(C)O2 (centres undefined) was tested. Which “Percent Effect” value did it give?
Its value is -0.6709%.

With CCOC1CCN(C(=O)c2cc(-c3ccc(Cl)cc3)on2)CC1 as the compound, how does the “Percent Effect” value read?
Its value is -1.009%.

How did the “Percent Effect” value turn out when CN1CCOC(C(=O)N2CCCC(C)(C)CC2)C1 (centres undefined) was run?
The value was -5.11%.

With COCC(=O)N(C)Cc1nc(N(C)C)ncc1-c1ccncc1 as the compound, how does the “Percent Effect” value read?
The value was 115.9%.

CCOCC(O)CN1CCN(C(=O)c2ccc(N(C)C)nc2)CC1 (centres undefined) was tested. Which “Percent Effect” value did it give?
The value was -21.06%.

How did the “Percent Effect” value turn out when Cc1ccc(C(O)CNC(=O)c2cccnc2O)cc1 (centres undefined) was run?
Its value is -65.97%.

For O=C(CC1CCCC1)N1CCN(c2ccc(-n3cncn3)nn2)CC1, which “Percent Effect” value is on record?
The value was 17.68%.

Which “Percent Effect” value does the source give for O=C1CCN(C(=O)C2(c3ccc(F)cc3)CCOCC2)CCN1 here?
Its value is 5.245%.

With NC(=O)C1CN(C(=O)C2(c3ccc(F)cc3F)CCCC2)CCO1 (centres undefined) as the compound, how does the “Percent Effect” value read?
Its value is -8.523%.

Which “Percent Effect” value does the source give for CCOc1ccc(-c2c(-c3ccccc3)ncn2C2CCNC2)cn1 (centres undefined) here?
The value was 5.482%.

CCCNC(=O)c1cc(Br)cc(S(=O)(=O)N2CCOCC2)c1F was tested. Which “Percent Effect” value did it give?
The value was -12.55%.

For Cc1ccc(C2(CN3CCN(Cc4cn(C)nc4C)CC3)CC2)cc1.Cl, which “Percent Effect” value is on record?
Its value is 115.4%.

Which “Percent Effect” value does the source give for CN1CC[C@H](c2nnc(-c3cncn3C)o2)C1 here?
Its value is -6.33%.

For COC(=O)c1cc(C(=O)N2CCCCCC2)n(-c2ccccc2)n1, which “Percent Effect” value is on record?
Its value is -9.69%.

CCS(=O)(=O)N1CCc2ccc(NC(=O)NCc3ccccc3)cc21 was tested. Which “Percent Effect” value did it give?
Its value is 168.3%.

Cc1ccc(N(C)Cc2nnnn2C2CC2)c(C)c1 was tested. Which “Percent Effect” value did it give?
Its value is -2.761%.

How did the “Percent Effect” value turn out when Cc1cncc(C(=O)N2CCCC3(CCCN3S(C)(=O)=O)C2)c1 (centres undefined) was run?
Its value is -8.185%.

With N#Cc1ccccc1N1CCCN(CC(=O)Nc2ccc(Cl)cn2)CC1 as the compound, how does the “Percent Effect” value read?
Its value is -6.971%.

For NC(=O)c1nc(CN2CCOC(C(F)(F)F)C2)no1 (centres undefined), which “Percent Effect” value is on record?
Its value is -3.309%.

Which “Percent Effect” value does the source give for CCN1CCC2(CC1)CC(NC(=O)NC)c1cc(C)ccc12.O=C(O)C(F)(F)F (centres undefined) here?
Its value is -18.25%.

CCS(=O)(=O)N1CCC(C(=O)NC(Cc2ccsc2)c2nccs2)CC1 (centres undefined) was tested. Which “Percent Effect” value did it give?
Its value is 102.7%.

How did the “Percent Effect” value turn out when COCCC(=O)N1CCC2(CCCN(Cc3cc(OC)ccc3F)C2)C1 (centres undefined) was run?
The value was -0.03102%.

How did the “Percent Effect” value turn out when CCNC(=O)N1CC(c2nc(Cc3ccccc3)no2)C1 was run?
Its value is -5.949%.

For COc1cccc(CN(C)Cc2cccc(C#N)c2)c1OC, which “Percent Effect” value is on record?
The value was -9.148%.

How did the “Percent Effect” value turn out when COCCCn1nnc(C2(NC(=O)c3ccccc3)CCCC2)n1 was run?
Its value is -42.57%.

Which “Percent Effect” value does the source give for O=C(C1CCCS1)N1CCOc2cccc(F)c21 (centres undefined) here?
Its value is -0.5094%.

CCC(=O)NCC(CC)Oc1cccc(F)c1 (centres undefined) was tested. Which “Percent Effect” value did it give?
The value was -9.029%.

O=C(C1CCOC1)N1CCN(Cc2ccncc2)c2ncccc2C1 (centres undefined) was tested. Which “Percent Effect” value did it give?
The value was 109.7%.

For COc1cc(-c2n[nH]c(CN)n2)cc(OC)c1OC, which “Percent Effect” value is on record?
Its value is 105.2%.

Which “Percent Effect” value does the source give for CCC(C)N(Cc1c[nH]c(C)n1)Cc1ccccc1Cl (centres undefined) here?
Its value is 9.271%.

Which “Percent Effect” value does the source give for O=C1NCC2(CCCN(CCc3ccccc3)C2)Oc2ccccc21 (centres undefined) here?
The value was -15.46%.

With CCOCC(=O)N1CC[C@H]2[C@@H]1CCC(=O)N2Cc1csc(C)n1 as the compound, how does the “Percent Effect” value read?
Its value is 22.07%.

How did the “Percent Effect” value turn out when O=C(CCc1cccs1)N1CCC(N2CCNC2=O)CC1 was run?
The value was 8.278%.

Cc1noc(C)c1CCC(=O)N1CCN(CCn2cccn2)CC1 was tested. Which “Percent Effect” value did it give?
Its value is -16.11%.

CC(C)(C)C(=O)N1CC[C@H]2NC(=O)N(c3ccc(F)cc3)C(=O)[C@H]21 was tested. Which “Percent Effect” value did it give?
The value was -4.362%.

For O=C(c1ccco1)N1CCC(n2cc(-c3ccsc3)nn2)CC1, which “Percent Effect” value is on record?
The value was 0.1659%.

With CCN(CC(O)c1ccc(C)cc1)C(=O)NC(C)C (centres undefined) as the compound, how does the “Percent Effect” value read?
Its value is 91.44%.

For CCC(CO)N(Cc1ccco1)Cc1c(C)nn(C)c1Cl (centres undefined), which “Percent Effect” value is on record?
Its value is 113.8%.

With CCC(C)CN(C)C(=O)NCc1ccccc1-n1cccn1 (centres undefined) as the compound, how does the “Percent Effect” value read?
The value was -6.014%.

Which “Percent Effect” value does the source give for CN1CC(=O)c2sc(NCCc3ccccc3)nc2C1 here?
Its value is 91.14%.

Which “Percent Effect” value does the source give for COCC(O)CN(C)c1ccnc2cc(Br)ccc12 (centres undefined) here?
Its value is 92.3%.

With CN1CCCC(CCC(=O)N2CCc3sc(C(=O)N(C)C)cc3C2)C1 (centres undefined) as the compound, how does the “Percent Effect” value read?
The value was -22.79%.

With Cc1nc(C2CCNCC2)cc(N(C)CCc2cn[nH]c2)n1 as the compound, how does the “Percent Effect” value read?
Its value is -7.954%.

How did the “Percent Effect” value turn out when Cc1occc1C(=O)N1CCC2(CCCN(c3ncc(F)cn3)C2)C1.O=C(O)C(F)(F)F (centres undefined) was run?
The value was 116.2%.

For CCc1n[nH]c(C2CN(C(=O)c3cc(C4CC4)on3)CCO2)n1 (centres undefined), which “Percent Effect” value is on record?
The value was 117.8%.

O=C(Nc1ccc(N2CCCC2)nc1)N1CCc2ccccc2C1 was tested. Which “Percent Effect” value did it give?
The value was 28.26%.

CN1CCOC2(CCCN(C(=O)C3CCCCC3)C2)C1.O=C(O)C(F)(F)F (centres undefined) was tested. Which “Percent Effect” value did it give?
The value was -15.05%.

With Cc1nn(C)c(N2CCOCC2)c1CNC(C)c1cccnc1 (centres undefined) as the compound, how does the “Percent Effect” value read?
The value was -5.13%.
